Results published in ChEMBL document CHEMBL4513216, “Probing the Open Global Health Chemical Diversity Library for Multistage-Active Starting Points for Next-Generation Antimalarials” (ACS Infect Dis, 2020).
The whole screen tested about 68,000 compounds, of which about 2,700 (4%) showed an effect of 50% or more. This excerpt belongs to a sample that is enriched for strong results.

test system: Plasmodium berghei; assay: Screen against P. berghei liver stage (PbLuc), transformed with Luciferase, at 2uM; assay type: functional, HepG2; details: tested at 2 uM

In order of falling INHIBITION:
1. Cc1ccc(-c2cn(C3CCN(C(=O)[C@H]4CCCO4)CC3)nn2)cc1  74.44%
2. O=C(Nc1ccccc1C(=O)N1CCCC1)NC1CCOCC1  70.83%
3. N#Cc1cccc(S(=O)(=O)N2CCCCC2C(N)=O)c1 (configuration not stated)  70.24%
4. CC(C)c1ccc(CS(=O)(=O)Cc2nc(N)nc(N(C)C)n2)cc1  64.9%
5. O=C(CN1CC(c2nc(C3CC3)no2)C1)N1CCOCC1  56.9%
6. Cc1ccccc1CCC1CCCN(Cc2nnc(-c3ccco3)o2)C1 (configuration not stated)  55.7%
7. COc1nc2ccn(CCNc3cc(C)ccn3)c(=O)c2cc1C#N  55.39%
8. CCC(=O)Nc1cccc(OCC(=O)N(C)Cc2nc(C)c[nH]2)c1  53.13%
9. CN(Cc1nnc(-c2ccco2)o1)C1CCCN(c2cccnn2)C1 (configuration not stated)  53.03%
10. O=C(NCCN1CCOCC1)c1ccc(-n2ccc3ccccc32)s1  52.4%
11. CN(Cc1ncc(C(C)(C)C)o1)C1CCCN(c2cccnn2)C1 (configuration not stated)  51.21%
12. O=c1n(CC2CC2)nc(C2CCNCC2)n1Cc1ccccc1  51.19%
13. COc1cccc(C(=O)N(C)C(C)c2c(C)n[nH]c2C)c1OC (configuration not stated)  50.63%
14. CCOCCn1nc(C2CCNCC2)n(Cc2ccccc2)c1=O  49.95%
15. Cc1c(NC(=O)NC2CCOCC2)cccc1C(=O)N1CCCC1  48.39%
16. CN(Cc1cccnc1)C1CCCN(Cc2noc(C3CC3)n2)C1 (configuration not stated)  42.12%
17. Cn1cc(CC(=O)N2CCCC(n3cncn3)C2)cn1 (configuration not stated)  38.76%
18. CCc1n[nH]c(C2CN(C(=O)Cc3ccc(C)nc3)CCO2)n1 (configuration not stated)  36.48%
19. CC(C)=CCS(=O)(=O)Cc1nc(C(C)C)no1  34.69%
20. O=C1CCCN1CCN1CCC(c2ccn[nH]2)CC1  33.26%
21. O=C(C1CCCO1)N1CCC(n2cc(-c3ccc(F)cc3)nn2)CC1 (configuration not stated)  31.51%
22. CCc1c(C)nc(N)nc1NCCSCc1[nH]cnc1C  29.98%
23. CCOc1cccc(NC(=O)c2cnc(C)cn2)n1  29.97%
24. C=C(C)COc1ccccc1C(=O)N(C)C(C)c1c(C)n[nH]c1C (configuration not stated)  29.81%
25. O=C(Cc1ccccc1Cl)NCCN1CCC(c2cccs2)CC1  28.43%
26. O=C(NCCCN1CCOCC1)c1ccc(-n2ccc3ccccc32)s1  28.31%
27. CCCn1nc(C2CCNCC2)n(Cc2ccccc2)c1=O  26.92%
28. Cn1ncc(C(=O)OCC2CC(=O)N(c3ccccc3)C2)c1C(F)F (configuration not stated)  26.62%
29. Cc1nc(C)n(CC2CCCN(Cc3nnc(-c4ccco4)o3)C2)n1 (configuration not stated)  22.51%
30. CN(Cc1nc(-c2ccco2)no1)C1CCCN(c2cccnn2)C1 (configuration not stated)  22.1%
31. CC(CN(C)C)Nc1nc(O)cc(Cc2ccccc2F)n1 (configuration not stated)  21%
32. CCC(=O)Nc1cccc(OCC(=O)N(C)Cc2ccon2)c1  19.91%
33. O=C(CN1CCCC(c2noc(C3CC3)n2)C1)N1CCCC1 (configuration not stated)  19.45%
34. CCc1cnc(N2C[C@@H]3C[C@H](C(=O)NC)[C@H](C2)O3)nc1  18.91%
35. CCN(CC)C(=O)c1ccn(COc2ccc(F)cc2)n1  17.7%
36. Cc1cccc(CN2CCn3cc(CNC(=O)CC4CC4)nc3C2)n1  17.24%
37. O=C(NCCCN1CCCCC1)c1ccc(-n2ccc3ccccc32)s1  13.64%
38. CC1CCN(C(=O)CN2CC(c3nc(C4CC4)no3)C2)CC1  12.57%
39. CC(C)NC(=O)C1CN(C(=O)Nc2cccc(F)c2)CC12CCOCC2 (configuration not stated)  9.53%
40. O=C1COC2(CCN(Cc3nccs3)CC2)CN1CC1CC1  7.86%
41. O=C(C1CCCO1)N1CCC(n2cc(-c3ccsc3)nn2)CC1 (configuration not stated)  7.67%
42. CCC(CN1CCCC1)NC(=O)C1(c2cccc(F)c2)CC1 (configuration not stated)  6.64%
43. COCCOc1cccc(C(=O)N2CCCCC2c2nccs2)c1 (configuration not stated)  4.41%
44. COc1nc2ccn(CCc3scnc3C)c(=O)c2cc1C#N  0.31%
45. CC(C)C(=O)NC1CC2(CCN(CC(=O)N(C)C)CC2)c2ccccc21 (configuration not stated)  -0.91%
46. CN(Cc1ncc(-c2ccccc2)o1)C1CCCN(c2cccnn2)C1 (configuration not stated)  -4.81%
47. COc1cccc(-n2cc(CN(C)C(=O)c3cnc(O)cn3)cn2)c1  -6.27%
48. Cc1nc(CN(C)C2CCCN(c3cccnn3)C2)oc1C (configuration not stated)  -6.71%
49. CC(=O)NCCC1CCCCN1S(=O)(=O)c1cccc(C#N)c1 (configuration not stated)  -7.53%
50. O=C(c1cccnc1)N1CCC2(CC1)CCN(c1ccsc1)C2=O  -8.05%
51. N#Cc1cccc(S(=O)(=O)N2CCCCC2CCN2CCCC2)c1 (configuration not stated)  -8.84%
52. CN1CCCC1CCNC(=O)c1ccccc1-n1cc(CN)cn1 (configuration not stated)  -10.49%
53. C=C(C)COc1cccc(C(=O)N(C)C(C)c2c(C)n[nH]c2C)c1 (configuration not stated)  -10.92%
54. CC(C)(C)c1nc(CN2CCCC2c2nnc3ccccn23)no1 (configuration not stated)  -12.01%
55. Cc1c(NC(=O)NC2CCCC2)cccc1C(=O)N1CCSCC1  -12.09%
56. CN(Cc1nnc(C2CC2)o1)C1CCCN(c2cccnn2)C1 (configuration not stated)  -15.05%
57. O=C([C@@H]1CCCN1c1nccc(Nc2ccccc2)n1)N1CCCCC1  -16.43%
58. c1coc(-c2nnc(CN3CCCC(CN4CCCCCC4)C3)o2)c1 (configuration not stated)  -22.43%
59. CC(C)N1CCCn2c(nc(CNC(=O)c3nccn3C)cc2=O)C1  -25.29%
60. CCn1nc(C)c2nc(C(C)C)nc(NCCCn3cccn3)c21  -25.67%
61. CC(C)c1ccc(S(=O)(=O)Cc2nc(N)nc(N(C)C)n2)cc1  -25.72%
62. COc1nc2ccn(CCc3cnccn3)c(=O)c2cc1C#N  -32.52%
63. Cc1noc(C)c1CCC(=O)N1CCn2cccc2C1C (configuration not stated)  -39.01%
64. CN(Cc1ccc(F)cc1)C(=O)NCc1nnc2n1CCCCC2  -43.41%
65. Cc1ccc(CS(=O)(=O)Cc2nc(N)nc(N(C)C)n2)cc1  -44.8%
66. CCc1cccc(NC(=O)CCC(=O)N(C)Cc2nc(C)c[nH]2)c1  -53.55%
67. NS(=O)(=O)c1cnn(CCC(=O)N(Cc2ccccc2)C2CC2)c1  -102.2%
